Assay [1] is described as follows: HepG2 liver cancer cell viability effects, profiling panel, resazurin fluorescence, 24 h, PK04 Diversity Set (AID 1172). Further: test concentration not given here. Conditions: higher = more signal. A general note: The colour change of resazurin is a common sign of viable cells or microbes.
Assay [2] is described as follows: basal S. cerevisiae growth modulation, no modifier, primary screen, OD600, strain BY4716, 24 h, basal condition (AID 1173). The note with it: OD600, 24 h, higher = more signal, called active from +8 up or from −8 down.
A short description of assay [3]: MM1S myeloma cell viability, profiling panel, resazurin fluorescence, basal, 24 h, PK04 Diversity Set (AID 1174).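 Further: MM1S multiple myeloma cell line; test concentration not given here.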 The note with it: higher = more signal, called active from +8 up or from −8 down.
Assay [4] addresses Dihydroorotate dehydrogenase (quinone), mitochondrial (Plasmodium falciparum (isolate 3D7)) (UniProt Q08210). The experiment in a line: PfDHODH enzyme inhibitors, primary screen, biochemical, C-terminal His tag, absorbance 600 nm (AID 1175).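 Further: recombinant parasite enzyme with a five histidine tag at its C terminus; test concentration not given here.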 The note with it: DCIP absorbance 600 nm, higher = more signal, called active from +8 up or from −8 down.
Assay [5] can be described thus: P. aeruginosa biofilm formation inhibitors, primary screen, strain PAO1, LB-PBS medium, absorbance 600 nm (AID 1176). Further: test concentration not given here. Conditions: P. aeruginosa PAO1 growth/biofilm, A600, 12 h; higher = more signal.
Assay [6] is described as follows: S. cerevisiae RM11-1a growth modifiers, primary screen, strain RM11-1a, OD600, basal, 24 h (AID 1177).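 Further: cultures grown under basal conditions with no added stressor; test concentration not given here.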 Conditions: OD600, 24 h, higher = more signal, called active from +8 up or from −8 down.
Assay [7] is described as follows: E. coli acrAB mutant growth effects, primary screen, E. coli filamentation inducers, strain DRC39, OD650, 24 h (AID 1178).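 Further: growth measured as culture turbidity by optical density at 650 nm; test concentration not given here.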 The note with it: higher = more signal, called active from +8 up or from −8 down.
Assay [8] is described as follows: E. coli acrAB mutant growth effects, primary screen, E. coli filamentation inducers, strain DRC39, OD650, 48 h (AID 1179).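 Further: screen aims at cell division blockers that make cells filament.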 Conditions: E. coli DRC39 delta-acrAB growth, higher = more signal, called active from +8 up or from −8 down.
Assay [9] can be described thus: RPMI8226 myeloma cell viability, profiling panel, resazurin fluorescence, basal, 24 h, PK04 Diversity Set (AID 1180).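 Further: RPMI8826 multiple myeloma cell line at 5000 cells per well; test concentration not given here.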 Conditions: higher = more signal.
Assay [10] deals with E3 ubiquitin-protein ligase XIAP (Homo sapiens) (UniProt P98170). Description: XIAP binders, primary screen, biophysical, small-molecule microarray, fluorescence 635 nm (AID 1181).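 Further: score merges 667 nm emission and signal to noise over triplicate slides.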 The note with it: small-molecule microarray binding, higher = more signal.

Activity calls are given as the source filed them. Unless noted, how the calls were made is not given here.

Chain of Dihydroorotate dehydrogenase (quinone), mitochondrial (Plasmodium falciparum (isolate 3D7)) (Q08210 whole entry, looked up): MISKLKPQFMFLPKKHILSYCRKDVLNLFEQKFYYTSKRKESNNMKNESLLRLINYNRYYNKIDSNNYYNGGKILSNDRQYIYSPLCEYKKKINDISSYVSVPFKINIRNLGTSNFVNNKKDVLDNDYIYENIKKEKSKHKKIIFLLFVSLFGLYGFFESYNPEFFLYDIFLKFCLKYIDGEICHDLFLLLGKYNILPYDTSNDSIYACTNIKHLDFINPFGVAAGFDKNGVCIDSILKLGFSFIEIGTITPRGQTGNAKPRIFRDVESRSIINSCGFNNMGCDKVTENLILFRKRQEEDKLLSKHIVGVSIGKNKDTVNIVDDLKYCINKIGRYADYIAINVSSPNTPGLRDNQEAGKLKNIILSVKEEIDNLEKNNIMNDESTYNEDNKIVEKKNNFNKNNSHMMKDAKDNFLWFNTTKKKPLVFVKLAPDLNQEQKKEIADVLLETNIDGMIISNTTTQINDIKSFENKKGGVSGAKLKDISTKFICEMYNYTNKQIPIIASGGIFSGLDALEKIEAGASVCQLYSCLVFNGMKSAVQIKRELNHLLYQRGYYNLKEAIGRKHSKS
Chain of E3 ubiquitin-protein ligase XIAP (Homo sapiens) (P98170 whole entry, looked up): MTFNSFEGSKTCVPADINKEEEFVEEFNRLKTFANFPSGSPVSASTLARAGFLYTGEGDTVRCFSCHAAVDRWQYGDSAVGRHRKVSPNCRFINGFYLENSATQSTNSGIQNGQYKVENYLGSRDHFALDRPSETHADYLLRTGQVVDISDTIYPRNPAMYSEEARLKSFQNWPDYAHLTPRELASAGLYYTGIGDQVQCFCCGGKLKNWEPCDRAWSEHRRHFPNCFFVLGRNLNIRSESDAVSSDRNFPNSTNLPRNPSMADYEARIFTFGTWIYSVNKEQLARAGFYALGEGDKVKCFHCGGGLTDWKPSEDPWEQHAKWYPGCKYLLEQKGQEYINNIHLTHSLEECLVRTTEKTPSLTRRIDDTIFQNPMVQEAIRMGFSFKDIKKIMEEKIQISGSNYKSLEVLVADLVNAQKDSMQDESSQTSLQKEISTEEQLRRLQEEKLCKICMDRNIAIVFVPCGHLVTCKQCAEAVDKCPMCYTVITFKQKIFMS

Turning to `C=CC[C@@]1(C(=O)N2CCOCC2)N=C(c2ccc(OCCCO)cc2)O[C@@H]1c1ccccc1CN=[N+]=[N-]`, the z-score in [1] is 0.0491; in assay [2], 0.0155 (inactive); in assay [3], 0.118 (inactive); in assay [5], 0.137 (inactive); in [6], -0.109 (inactive); in assay [7] it was -0.0245 (inactive). Also, the z-score in assay [8] was 0.443 (inactive); in [9] it was -0.052. Further, the composite z-score in assay [4] is 0.159 (inactive); in assay [10] it was 0.184.

With `CN(C)C(=O)[C@@]1(CCS(=O)(=O)c2ccccc2)N=C(c2ccc(OCCCO)cc2)O[C@H]1c1ccccc1`, the z-score in assay [1] was 0.29; in [2], 0.26 (inactive); in assay [3] it was -0.236 (inactive); in [5] it was -0.372 (inactive); in assay [6], -0.0905 (inactive); in [7], -1.47 (inactive). For the same compound, the results for the z-score in [8] and in assay [9] were -0.732 (inactive) and -0.22, respectively. Also, the composite z-score was -0.431 (inactive) in assay [4] and -0.0866 in [10].

For the compound `O=C(N1CCCCC1)[C@@]1(CCS(=O)(=O)c2ccccc2)COC(c2ccc(OCCCO)cc2)=N1`, the z-score was -0.27 in [1]; -0.22 (inactive) in [2]; -1.52 (inactive) in assay [3]; 0.258 (inactive) in assay [5]; -0.008 (inactive) in assay [6]; 0.196 (inactive) in assay [7]. Besides, the z-score is 0.21 (inactive) in assay [8] and -0.675 in [9]. The values for the composite z-score in assay [4] and in assay [10] were -0.0606 (inactive) and 0.0942, respectively.

In the case of `COc1cc(OC)c(C(O)C2C=CC3C(=O)N(C)C(=O)C3N2NC(=O)OC(C)(C)C)cc1Br` (stereo not given), the z-score in assay [1] is -1.88; in [2] it was -5.3 (inactive); in assay [3], -0.652 (inactive); in [5] it was 0.683 (inactive); in [6], 1.18 (inactive); in assay [7], -0.143 (inactive). Besides, the values for the z-score in assay [8] and in assay [9] were -0.376 (inactive) and -0.34, respectively. Further, the composite z-score in assay [4] was 0.985 (inactive); in [10], 0.677.

Take `CC(=O)c1ccc(C(O)C2C=CC3C(=O)N(c4ccccc4)C(=O)C3N2Nc2ccc(C#N)cc2)cc1` (stereo not given): the z-score in [1] is -1.04; in assay [2], -2.04 (inactive); in assay [3] it was -0.848 (inactive); in assay [5], 0.695 (inactive); in assay [6] it was -0.826 (inactive); in [7], -0.821 (inactive). Also, the z-score was -0.433 (inactive) in assay [8] and -1.84 in [9]. For the same compound, the values for the composite z-score in [4] and in assay [10] were -0.946 (inactive) and -0.396, respectively.

Consider `COC(=O)c1c2oc(c1C(=O)OC)C(=O)N(C)Cc1cn(nn1)C[C@H](Cc1ccccc1)NC(=O)N[C@H](CO)CC2`, for which the z-score in assay [1] was -0.356; in [2] it was 0.415 (inactive); in assay [3], -0.286 (inactive); in [5], 0.0914 (inactive); in assay [6] it was 1.2 (inactive); in [7] it was -0.499 (inactive). For the same compound, the z-score in assay [8] was -0.913 (inactive); in assay [9], -0.139. Also, the figures for the composite z-score in assay [4] and in [10] were 0.31 (inactive) and -0.0559, respectively.

For the compound `C[C@H]1NC(=O)[C@@]23C(=O)N[C@@H](Cc4ccccc4)C2[C@H](C)[C@@]2(C)O[C@H]2C3/C=C/C/C=C\CNC(=O)[C@H](Cc2ccccc2)NC1=O` (stereo not given in full), the z-score was -0.466 in assay [1]; 0.303 (inactive) in assay [2]; -0.0253 (inactive) in assay [3]; 1.24 (inactive) in assay [5]; 1.31 (inactive) in [6]; 0.513 (inactive) in assay [7]. Moreover, the z-score in assay [8] was 0.32 (inactive); in [9], 0.0583. Further, the figures for the composite z-score in assay [4] and in assay [10] were 0.226 (inactive) and 0.104, respectively.

Turning to `C[C@@H]1ON(c2ccc(C(=O)OC(C)(C)C)cc2)[C@H](c2ccc(O)cc2)[C@H]1C(=O)N1C(=O)OC[C@H]1Cc1ccccc1`, the z-score in [1] was -1.61; in [2], 0.479 (inactive); in assay [3], -1.04 (inactive); in assay [5], 0.212 (inactive); in [6] it was 0.351 (inactive); in assay [7], -0.682 (inactive). The z-score is -0.118 (inactive) in assay [8] and -0.687 in assay [9]. The composite z-score is 0.771 (inactive) in assay [4] and -0.13 in assay [10].

As to `C=CCC(OC(C)=O)[C@@H]1[C@@H](N(Cc2cccc3ccccc23)C(=O)Cc2ccc(OC)cc2)c2cc(OCCCO)ccc2N1C(=O)c1ccc2ccccc2n1` (stereo not given in full), the z-score in assay [1] was 0.602; in [2], 0.0243 (inactive); in [3], -0.415 (inactive); in [5], -0.145 (inactive); in [6], -0.212 (inactive); in assay [7] it was 0.884 (inactive). The results for the z-score in assay [8] and in assay [9] were 0.284 (inactive) and 0.0309, respectively. Moreover, the composite z-score in [4] was -0.175 (inactive); in assay [10], 0.343.

With `[N-]=[N+]=Nc1ccccc1[C@H]1OC(c2ccc(OCCCO)cc2)=N[C@@]1(Cc1ccccc1)C(=O)N1CCCCC1`, the z-score in [1] is -1.16; in assay [2], -0.722 (inactive); in assay [3], -3.61 (inactive); in assay [5], 0.603 (inactive); in assay [6], 1.97 (inactive); in [7] it was 0.359 (inactive). The values for the z-score in assay [8] and in [9] were 0.617 (inactive) and -4.52, respectively. In addition, the composite z-score in [4] was -0.827 (inactive); in assay [10] it was 0.0197.

Take `O=C1OCC=C[C@H]2OC34C=CCN(Cc5ccccc5)C(=O)[C@H]3N(CCCCCCO)C(=O)[C@@H]4[C@@H]12` (stereo not given in full): the z-score in assay [1] was 1.07; in assay [2], -0.296 (inactive); in [3], 1.59 (inactive); in assay [5] it was 0.0683 (inactive); in [6], -0.739 (inactive); in [7], 0.693 (inactive). The values for the z-score in assay [8] and in [9] were 0.415 (inactive) and 0.517, respectively. In addition, the figures for the composite z-score in assay [4] and in assay [10] were -1.65 (inactive) and 0.052, respectively.

With `COc1cc2c(cc1OC)CN(C(=O)[C@@H]1[C@H]3C(=O)O[C@H](c4ccccc4)[C@H](c4ccccc4)N3[C@H](c3ccc(OCCO)cc3)[C@@]13C(=O)Nc1ccc(C#CC4(O)CCCCCC4)cc13)CC2`, the z-score is 0.61 in assay [1]; -0.257 (inactive) in assay [2]; 0.341 (inactive) in assay [3]; 4.2 (inactive) in [5]; 2.82 (inactive) in [6]; 0.312 (inactive) in [7]. Further, the values for the z-score in assay [8] and in assay [9] were 0.854 (inactive) and -0.221, respectively. The composite z-score is -1.3 (inactive) in assay [4] and -0.0382 in assay [10].

As for `C[N+](C)(C)CCCC[C@@H]1NC(=O)[C@H]2C[C@@H](C(=O)NCCCCCCN)[C@@H](c3ccc(O)cc3)N2C1=O`, the z-score is -0.132 in [1]; 0.252 (inactive) in assay [2]; 0.99 (inactive) in assay [3]; -0.515 (inactive) in assay [5]; 1.18 (inactive) in assay [6]; -0.231 (inactive) in assay [7]. Also, the z-score is -0.185 (inactive) in [8] and 0.976 in assay [9]. In addition, the values for the composite z-score in [4] and in assay [10] were 0.302 (inactive) and -0.0286, respectively.

These data come from PubChem BioAssay.
